# Data published in paper PMC11062922 (Nature Chemical Biology, 2023).
# Where two headings read alike, the source gives them in different places.
# Key:
# Design in all cases: species or system human, MV4-11 + K-562 + COLO205 + SK-N-BE2 + OVCAR-8
# ACVR1B = settings: read-out: apparent Kd, n = 1
# BUB1 = settings: read-out: apparent Kd, n = 1
# CIT = settings: read-out: apparent Kd, n = 1
# MAPK14 = settings: read-out: apparent Kd, n = 1
# PAK6 = settings: read-out: apparent Kd, n = 1
# AURKB = settings: read-out: apparent Kd, n = 1
# BTK = settings: read-out: apparent Kd, n = 1
# EPHA2 = settings: read-out: apparent Kd, n = 1
# EPHB1 = settings: read-out: apparent Kd, n = 1
# LCK = settings: read-out: apparent Kd, n = 1
# MAP3K11 = settings: read-out: apparent Kd, n = 1
# MARK2 = settings: read-out: apparent Kd, n = 1
# NUAK2 = settings: read-out: apparent Kd; compound concentrations:100 nM and 1000 nM (sheet 'Samples'); n = 1
# PRKAA2 = settings: read-out: apparent Kd, n = 1
# RPS6KA3 = settings: read-out: apparent Kd, n = 1
# RPS6KB1 = settings: read-out: apparent Kd, n = 1
# PKN2 = settings: read-out: apparent Kd, n = 1
# [1] = compound concentrations:100 nM and 1000 nM (sheet 'Samples')
smiles,measurement,setting,value
COc1cccc2c(-c3ccncc3)c(-c3ccc(F)cc3)nn12 [GW468513X],potency estimated from few doses,"ACVR1B; compound concentrations: 100 nM and 1000 nM (sheet 'Samples'), CATDS: 0.110012792882782",83.3 nM
same,potency estimated from few doses,"BUB1; compound concentrations: 100 nM and 1000 nM (sheet 'Samples'), CATDS: 4.5362878745682803E-2",739 nM
same,potency estimated from few doses,"CIT; compound concentrations: 100 nM and 1000 nM (sheet 'Samples'), CATDS: 4.9718513038834899E-2",539 nM
same,potency estimated from few doses,"MAPK14; compound concentrations: 100 nM and 1000 nM (sheet 'Samples'), CATDS: 0.16592681304069401",42.8 nM
CCn1c(-c2nonc2N)nc2c(C#CC(C)(C)O)nc(OC[C@@H](N)c3ccccc3)cc21 [GSK938890A],potency estimated from few doses,"PAK6; compound concentrations: 100 nM and 1000 nM (sheet 'Samples'), CATDS: 9.3701498593083701E-2",129 nM
O=C1NC(=O)C(N2CCc3ccccc32)=C1c1ccccc1Cl [SB-373598],potency estimated from few doses,AURKB; [1],466 nM
same,potency estimated from few doses,BTK; [1],124 nM
same,potency estimated from few doses,BUB1; [1],1690 nM
same,potency estimated from few doses,EPHA2; [1],87.4 nM
same,potency estimated from few doses,EPHB1; [1],373 nM
same,potency estimated from few doses,LCK; [1],138 nM
same,potency estimated from few doses,MAP3K11; [1],1040 nM
same,potency estimated from few doses,MARK2; [1],1350 nM
same,potency estimated from few doses,NUAK2,780 nM
same,potency estimated from few doses,PAK6; [1],419 nM
same,potency estimated from few doses,PRKAA2; [1],694 nM
same,potency estimated from few doses,RPS6KA3; [1],966 nM
Fc1ccc(-c2c(-c3ccncc3)[nH]c3cccnc23)cc1 [RO1153853-000],potency estimated from few doses,"ACVR1B; compound concentrations: 100 nM and 1000 nM (sheet 'Samples'), CATDS: 6.54692284622726E-2",700 nM
same,potency estimated from few doses,"BUB1; compound concentrations: 100 nM and 1000 nM (sheet 'Samples'), CATDS: 4.9666048128405298E-2",1690 nM
same,potency estimated from few doses,"CIT; compound concentrations: 100 nM and 1000 nM (sheet 'Samples'), CATDS: 4.9233992215081297E-2",1750 nM
same,potency estimated from few doses,"MAPK14; compound concentrations: 100 nM and 1000 nM (sheet 'Samples'), CATDS: 9.4137479402045199E-2",308 nM
CN1C[C@@H]2Cn3c(c(C4=C(c5cn(C)c6ccccc56)C(=O)NC4=O)c4ccccc43)C[C@H]2C1.Cl [RO0320234-001],potency estimated from few doses,AURKB; [1],444 nM
same,potency estimated from few doses,BTK; [1],86.7 nM
same,potency estimated from few doses,EPHA2; [1],59.7 nM
same,potency estimated from few doses,EPHB1; [1],10.4 nM
same,potency estimated from few doses,LCK; [1],134 nM
same,potency estimated from few doses,NUAK2,843 nM
same,potency estimated from few doses,PAK6; [1],111 nM
same,potency estimated from few doses,PRKAA2; [1],448 nM
same,potency estimated from few doses,RPS6KA3; [1],2100 nM
same,potency estimated from few doses,RPS6KB1; [1],86.4 nM
Cl.Cl.NCC(C(=O)Nc1cc(Br)c(-c2ccnc3[nH]ccc23)s1)c1ccccc1.NCC(C(=O)Nc1cc(Br)c(-c2ccnc3[nH]ccc23)s1)c1ccccc1 (centres unmarked) [GSK1269851A],potency estimated from few doses,BTK; [1],638 nM
same,potency estimated from few doses,BUB1; [1],2170 nM
same,potency estimated from few doses,EPHA2; [1],505 nM
same,potency estimated from few doses,EPHB1; [1],331 nM
same,potency estimated from few doses,LCK; [1],519 nM
same,potency estimated from few doses,MAP3K11; [1],2030 nM
same,potency estimated from few doses,PAK6; [1],710 nM
same,potency estimated from few doses,PRKAA2; [1],1130 nM
same,potency estimated from few doses,RPS6KA3; [1],1840 nM
Clc1cc(Cl)cc(Nc2ccnc(Nc3cc(Cl)cc(Cl)c3)n2)c1 [GSK175726A],potency estimated from few doses,"AURKB; compound concentrations: 100 nM and 1000 nM (sheet 'Samples'), CATDS: 1.17744273258488E-2",461 nM
same,potency estimated from few doses,"BTK; compound concentrations: 100 nM and 1000 nM (sheet 'Samples'), CATDS: 2.6199359146872301E-2",82.1 nM
same,potency estimated from few doses,"EPHA2; compound concentrations: 100 nM and 1000 nM (sheet 'Samples'), CATDS: 3.0586231323348499E-2",64 nM
same,potency estimated from few doses,"EPHB1; compound concentrations: 100 nM and 1000 nM (sheet 'Samples'), CATDS: 3.1891027827673897E-2",60 nM
same,potency estimated from few doses,"LCK; compound concentrations: 100 nM and 1000 nM (sheet 'Samples'), CATDS: 2.0638344047220501E-2",125 nM
same,potency estimated from few doses,"PAK6; compound concentrations: 100 nM and 1000 nM (sheet 'Samples'), CATDS: 9.3443297736164402E-3",1060 nM
same,potency estimated from few doses,"PRKAA2; compound concentrations: 100 nM and 1000 nM (sheet 'Samples'), CATDS: 1.07442997812795E-2",618 nM
same,potency estimated from few doses,"RPS6KA3; compound concentrations: 100 nM and 1000 nM (sheet 'Samples'), CATDS: 8.5170276758985107E-3",1660 nM
CCn1c(-c2nonc2N)nc2c(C#CC(C)(C)O)nc(OCCN)cc21.CCn1c(-c2nonc2N)nc2c(C#CC(C)(C)O)nc(OCCN)cc21.Cl.Cl [GSK902056A],potency estimated from few doses,CIT; [1],1340 nM
same,potency estimated from few doses,PKN2; [1],581 nM
Cl.ON=C1CCc2cc(-c3nc(C4CCNCC4)[nH]c3-c3ccncc3)ccc21 [SB-614067-R],potency estimated from few doses,ACVR1B; [1],846 nM
same,potency estimated from few doses,MAPK14; [1],1160 nM
CCOc1nccc2c1nc(-c1nonc1N)n2CC [SB-737198],potency estimated from few doses,"PKN2; compound concentrations: 100 nM and 1000 nM (sheet 'Samples'), CATDS: 0.50424526517456403",231 nM
same,potency estimated from few doses,"RPS6KB1; compound concentrations: 100 nM and 1000 nM (sheet 'Samples'), CATDS: 0.20646016989107699",1320 nM
CCn1c(-c2nonc2N)nc2c(-c3ccccc3)ncc(OCCCN)c21.CCn1c(-c2nonc2N)nc2c(-c3ccccc3)ncc(OCCCN)c21.O=C(O)C(F)(F)F.O=C(O)C(F)(F)F [GSK260205A],potency estimated from few doses,"ACVR1B; compound concentrations: 100 nM and 1000 nM (sheet 'Samples'), CATDS: 3.5352360337843801E-2",755 nM
same,potency estimated from few doses,"BUB1; compound concentrations: 100 nM and 1000 nM (sheet 'Samples'), CATDS: 0.117322615111941",59 nM
same,potency estimated from few doses,"CIT; compound concentrations: 100 nM and 1000 nM (sheet 'Samples'), CATDS: 2.8413357389646399E-2",1630 nM
same,potency estimated from few doses,"MAPK14; compound concentrations: 100 nM and 1000 nM (sheet 'Samples'), CATDS: 4.1756268177550598E-2",478 nM
CCOC(=O)N1CCC(n2cnc(-c3ccc(F)cc3)c2-c2ccnc(N)n2)CC1 [SB-219952],potency estimated from few doses,"BTK; compound concentrations: 100 nM and 1000 nM (sheet 'Samples'), CATDS: 1.0743585683712699E-2",726 nM
same,potency estimated from few doses,"BUB1; compound concentrations: 100 nM and 1000 nM (sheet 'Samples'), CATDS: 8.9704944978388403E-3",1170 nM
same,potency estimated from few doses,"EPHA2; compound concentrations: 100 nM and 1000 nM (sheet 'Samples'), CATDS: 1.0740036537242301E-2",726 nM
same,potency estimated from few doses,"EPHB1; compound concentrations: 100 nM and 1000 nM (sheet 'Samples'), CATDS: 1.10661154917942E-2",677 nM
same,potency estimated from few doses,"LCK; compound concentrations: 100 nM and 1000 nM (sheet 'Samples'), CATDS: 1.05022707080212E-2",767 nM
same,potency estimated from few doses,"MAP3K11; compound concentrations: 100 nM and 1000 nM (sheet 'Samples'), CATDS: 1.0131438391308501E-2",838 nM
same,potency estimated from few doses,"MAPK14; compound concentrations: 100 nM and 1000 nM (sheet 'Samples'), CATDS: 3.3048485919856201E-2",97.1 nM
same,potency estimated from few doses,"MARK2; compound concentrations: 100 nM and 1000 nM (sheet 'Samples'), CATDS: 9.1119285329163396E-3",1120 nM
same,potency estimated from few doses,"PRKAA2; compound concentrations: 100 nM and 1000 nM (sheet 'Samples'), CATDS: 1.0917376994103299E-2",698 nM
same,potency estimated from few doses,"RPS6KA3; compound concentrations: 100 nM and 1000 nM (sheet 'Samples'), CATDS: 7.9232054284878294E-3",1760 nM
